# Laboratory results: PubChem BioAssay
# Values joined by “and” are separate entries in the source; they are usually repeats but may differ in a detail not shown here. Identical values can stand only once. Active and inactive are the calls of the source.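 How the source made its calls, unless noted: active means thallium flux through the channel raised or lowered by more than 3 SD from vehicle-only wells, actives on both sides; inactive means the rest.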
# Tests used:
# [1] = Wnt pathway potentiators raising nuclear beta-catenin – imaging, WNT3A-conditioned medium, mouse C2C12, NPC library, primary screen (AID 1117326; in the data active means nuclear beta-catenin stimulation mostly above about 4.2%, no sharp cut-off; inactive means mostly below about 10%); settings: stronger effect = higher value
# [2] = stimulators of insulin release from INS-1E, primary screen, cell-based, 5 mM glucose, NPC library (AID 1117329;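 active means compound raises insulin release from rat beta cells at 5 mM glucose, no numeric limit stated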); settings: rat INS-1E insulin secretion, at 10 µM, stronger effect = higher value
# [3] = growth inhibition of GSK3B-pretreated HCT116 cells – cell-based, CellTiter-Glo, 0.2 to 20 µM (AID 1117336;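 active means compounds lowering colon cancer cell viability after pretreatment blocking the GSK3B kinase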); settings: HCT116 viability after GSK3B inhibitor, at 20 µM, stronger effect = higher value
# [4] = inhibition of endothelial tube formation, primary screen, imaging, VEGF stimulated, CD31 staining, tube area, NPC library (AID 1117340;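 active means compound that reduces growth-factor-driven endothelial tube area in a mixed cell culture, no cutoff stated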); settings: VEGF-stimulated ADSC/ECFC co-culture, at 10 µM, stronger effect = higher value
# [5] = GLP1 release stimulators, primary, NCI-H716, NPC library (AID 1117341;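 active means compound raises GLP1 secretion from the human gut endocrine cells, with no numeric limit stated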); settings: NCI-H716 cells, at 10 µM, stronger effect = higher value
# [6] = HCT116 colon cancer cell growth inhibition, primary screen, CellTiter-Glo luminescence, NPC library (AID 1117342;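 active means compounds that lower survival of HCT116 colon cancer cells in the luminescence readout, no numeric limit stated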); settings: at 20 µM (top of the series)
# [7] = reduced SW480 viability measured with CellTiter-Glo, NPC library, primary (AID 1117343;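 active means compounds that lower viability of the colon cancer cells in the luminescence readout, with no numeric limit stated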); settings: CellTiter-Glo luminescence; at 20 µM (top of the series)
# [8] = NPC library primary testing for decreased DLD-1 cell viability via CellTiter-Glo (AID 1117346;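 active means compounds that lower survival of DLD-1 colon cancer cells in the luminescence readout, no cutoff given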); settings: DLD-1 viability, CellTiter-Glo luminescence; at 20 µM (top of the series)
# [9] = biological target: 6-phosphogluconate dehydrogenase, decarboxylating (Homo sapiens) (UniProt P52209); experiment: inhibition of human phosphogluconate dehydrogenase – biochemical, recombinant enzyme, NADPH absorbance, primary screen (AID 1159550;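 active means at least 20% inhibition of 6-phosphogluconate dehydrogenase activity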); settings: recombinant 6PGD, NADPH absorbance 341 nm; at 10 µM; stronger effect = higher value
# [10] = modulation of C. elegans fzo-1 (AID 1259413; call rule not given here;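 further: fzo-1 mutant C. elegans worms in liquid wells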); settings: C. elegans fzo-1 modulator screen, mean read-out; stronger effect = higher value
# [11] = EMT-state selective cytotoxicity in co-culture – imaging, PC-3E GFP, TEM4-18 mCherry, primary screen (AID 1345086;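 active means compounds killing one labelled cell type while sparing the other, by normalised counts and ratio limits, not self-fluorescent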;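 on all read-outs here: cells exposed to compound for 72 h before imaging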;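 on red/green cell ratio (normalised): normalised mesenchymal count divided by normalised epithelial count so high means epithelial killing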); settings: PC-3E GFP / TEM4-18 mCherry co-culture, imaging cell counts, at 1 µM; for red/green cell ratio (normalised): actives lie on both sides, counts scaled to control wells, 1 = unselective
# [12] = MELAS cybrid and Rieske KO viability enhancers – cell-based, MELAS cybrids, Rieske KO mouse fibroblasts, CellTiter-Glo, primary screen (AID 1508586;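 active means mean z-score across replicates of 1.96 or higher in either the MELAS or the Rieske mutant cell line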;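 further: z relative to plate mean and SD of compound and empty wells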); settings: low glucose
# [13] = biological target: NAD(+) hydrolase SARM1 (Homo sapiens) (UniProt Q6SZW1); experiment: blocking NAD cleavage by SARM1 SAM-TIR – cell lysate, NAD-Glo luminescence (AID 1508614;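 active means compound whose remaining NAD level is above about 45 nM, limit read from the data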); settings: SAM-TIR HEK293T lysate NADase, at 1 µM, stronger effect = higher value
# [14] = biological target: Mitogen-activated protein kinase 7 (Homo sapiens) (UniProt Q13164); experiment: Gal4-ERK5 driven luciferase induction – cell-based, HTS, primary screen (AID 1508626;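 active means luciferase signal above three times the same-plate solvent-only control wells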;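 further: luciferase driven by Gal4-ERK5 fusion binding five Gal4 sites before minimal TATA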); settings: HeLa Gal4-ERK5 transactivation, 18 h, at 5 µM, stronger effect = higher value
# [15] = test system: F380Y; experiment: BK channel mutant inhibitors and activators – cell-based, U2OS BacMam, thallium flux, beta subunits, selectivity assay, profiling panel (AID 1259406); settings: U2OS BacMam BK variants, at 30 µM;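 further: initial slope of Thallos dye fluorescence rise after thallium is added; log ratio against the mean of 0.3% DMSO vehicle wells on the same plate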
# [16] = test system: F380Y/beta1; experiment: as above; settings: U2OS BacMam BK variants, at 30 µM
# [17] = test system: F380Y/beta2Delta; experiment: as above; settings: U2OS BacMam BK variants, at 30 µM
# [18] = test system: F380Y/beta4; experiment: as above; settings: U2OS BacMam BK variants, at 30 µM
# [19] = growth inhibition, single agents and combos, ICB984, cell-based, cisplatin or BGB combos, synergistic combos for chromothripsis tumors (AID 1671451; call rule not given here;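 further: cells exposed for 96 hours before readout; 0% = vehicle DMSO and 100% = killing by high DMSO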); settings: ICB984 medulloblastoma cells, drug combinations, stronger effect = higher value
# [20] = measured here: epithelial PC-3E GFP cell survival
# [21] = measured here: mesenchymal TEM4-18 mCherry cell survival
# [22] = MELAS cybrid survival, CellTiter-Glo 48 h, stronger effect = higher value
# [23] = Rieske KO mouse fibroblast survival, CellTiter-Glo 72 h
# Sequence of 6-phosphogluconate dehydrogenase, decarboxylating (Homo sapiens) (P52209 whole entry, looked up): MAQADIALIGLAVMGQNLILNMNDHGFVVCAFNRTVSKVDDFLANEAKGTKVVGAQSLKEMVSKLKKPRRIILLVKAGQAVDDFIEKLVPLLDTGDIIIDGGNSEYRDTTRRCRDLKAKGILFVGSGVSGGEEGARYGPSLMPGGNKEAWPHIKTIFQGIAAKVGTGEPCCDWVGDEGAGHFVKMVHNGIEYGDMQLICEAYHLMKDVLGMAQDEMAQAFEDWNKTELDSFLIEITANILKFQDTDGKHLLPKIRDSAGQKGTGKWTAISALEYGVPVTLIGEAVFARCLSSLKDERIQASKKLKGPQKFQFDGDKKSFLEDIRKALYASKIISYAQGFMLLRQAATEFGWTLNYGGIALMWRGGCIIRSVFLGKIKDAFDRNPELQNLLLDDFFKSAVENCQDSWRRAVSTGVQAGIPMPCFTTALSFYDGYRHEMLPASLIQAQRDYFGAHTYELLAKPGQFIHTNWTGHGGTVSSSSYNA
# Sequence of NAD(+) hydrolase SARM1 (Homo sapiens) (Q6SZW1 whole entry, looked up, the tested form may be a part): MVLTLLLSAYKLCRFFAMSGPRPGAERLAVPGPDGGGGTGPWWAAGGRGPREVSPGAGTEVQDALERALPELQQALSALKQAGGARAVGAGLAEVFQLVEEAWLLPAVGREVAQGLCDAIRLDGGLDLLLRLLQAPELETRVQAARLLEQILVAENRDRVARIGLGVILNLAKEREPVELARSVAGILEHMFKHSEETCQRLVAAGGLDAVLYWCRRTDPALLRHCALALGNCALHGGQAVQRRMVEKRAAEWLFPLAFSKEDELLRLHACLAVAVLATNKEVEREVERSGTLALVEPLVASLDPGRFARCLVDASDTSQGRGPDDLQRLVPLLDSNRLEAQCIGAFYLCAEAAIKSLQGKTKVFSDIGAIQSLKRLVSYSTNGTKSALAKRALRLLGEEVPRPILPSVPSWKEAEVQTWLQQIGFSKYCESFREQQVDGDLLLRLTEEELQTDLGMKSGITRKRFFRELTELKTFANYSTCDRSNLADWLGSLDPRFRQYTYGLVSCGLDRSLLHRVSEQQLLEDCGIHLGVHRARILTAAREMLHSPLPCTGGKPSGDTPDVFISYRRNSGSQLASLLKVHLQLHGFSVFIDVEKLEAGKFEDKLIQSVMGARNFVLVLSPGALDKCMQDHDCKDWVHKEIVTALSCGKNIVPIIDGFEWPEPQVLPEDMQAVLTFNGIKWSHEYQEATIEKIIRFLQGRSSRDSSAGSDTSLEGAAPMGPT
# Sequence of Mitogen-activated protein kinase 7 (Homo sapiens) (Q13164 whole entry, looked up, the tested form may be a part): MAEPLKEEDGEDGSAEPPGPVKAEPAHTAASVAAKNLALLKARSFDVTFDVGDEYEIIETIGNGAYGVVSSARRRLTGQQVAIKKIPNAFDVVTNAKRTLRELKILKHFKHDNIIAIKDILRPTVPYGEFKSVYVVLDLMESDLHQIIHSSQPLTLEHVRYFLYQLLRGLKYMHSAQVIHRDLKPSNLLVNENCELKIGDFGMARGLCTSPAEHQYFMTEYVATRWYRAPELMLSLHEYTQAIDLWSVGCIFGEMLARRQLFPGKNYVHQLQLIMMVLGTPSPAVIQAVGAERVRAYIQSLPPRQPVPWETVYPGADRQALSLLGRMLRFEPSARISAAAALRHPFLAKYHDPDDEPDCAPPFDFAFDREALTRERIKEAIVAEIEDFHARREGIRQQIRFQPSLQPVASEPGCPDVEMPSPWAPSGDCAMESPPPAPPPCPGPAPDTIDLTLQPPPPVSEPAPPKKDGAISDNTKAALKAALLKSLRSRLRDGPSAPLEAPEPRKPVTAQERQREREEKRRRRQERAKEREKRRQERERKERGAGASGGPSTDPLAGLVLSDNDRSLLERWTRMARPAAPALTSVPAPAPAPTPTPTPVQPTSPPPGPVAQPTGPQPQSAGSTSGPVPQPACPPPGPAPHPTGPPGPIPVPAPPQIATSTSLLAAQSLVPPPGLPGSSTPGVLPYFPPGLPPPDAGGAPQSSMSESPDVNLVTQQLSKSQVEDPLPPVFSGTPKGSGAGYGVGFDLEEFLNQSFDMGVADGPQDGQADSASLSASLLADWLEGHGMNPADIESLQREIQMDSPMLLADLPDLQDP
compound,measurement,setting,value
CC[C@H](C)C(=O)O[C@H]1C[C@@H](C)C=C2C=C[C@H](C)[C@H](CC[C@@H]3C[C@@H](O)CC(=O)O3)[C@H]21,nuclear beta-catenin stimulation,[1]; at 10 µM,13.1% (inactive)
same,nuclear beta-catenin stimulation,"[1]; stimulation, at 2 µM",4.2%
same,insulin secretion stimulation,[2],6.6% (inactive)
same,viability decrease,[3],69.3% (active)
same,tube area decrease,[4],95.5% (active)
same,GLP1 secretion stimulation,[5],25% (active)
same,inhibition of viability,[6],56.9% (active)
same,viability decrease (inhibition),[7],87% (active)
same,viability decrease (inhibition),[8],36.2% (inactive)
same,inhibition,[9],-1.21% (inactive)
same,mean signal,[10],253 (inactive)
same,red/green cell ratio (normalised),[11],0.98 (inactive)
same,normalised cell number,[11]; [20],1.39
same,normalised cell number,[11]; [21],1.37
same,z-score,[12]; [22],-0.236 and -1.19 (inactive)
same,z-score,[12]; [23],2.23 and -0.0427
same,remaining NAD,[13],10 nM (inactive)
same,luciferase signal,[14],60 AU (inactive)
same,log fold change Tl+ flux,[15],0.184 (active)
same,log fold change Tl+ flux,[16],0.00194 (inactive)
same,log fold change Tl+ flux,[17],0.0899 (active)
same,log fold change Tl+ flux,[18],-0.0805 (inactive)
Nc1nc2c(ncn2COCCO)c(=O)[nH]1,nuclear beta-catenin stimulation,[1]; at 10 µM,3% (inactive)
same,nuclear beta-catenin stimulation,"[1]; stimulation, at 2 µM",-1%
same,insulin secretion stimulation,[2],0.5% (inactive)
same,viability decrease,[3],-0.3% (inactive)
same,tube area decrease,[4],8.6% (inactive)
same,GLP1 secretion stimulation,[5],-0.5% (inactive)
same,inhibition of viability,[6],-3.47% (inactive)
same,viability decrease (inhibition),[7],23.2% (inactive)
same,viability decrease (inhibition),[8],-16.2% (inactive)
same,inhibition,[9],18.2% (inactive)
same,mean signal,[10],281 (inactive)
same,red/green cell ratio (normalised),[11],1.25 (inactive)
same,normalised cell number,[11]; [20],1.01
same,normalised cell number,[11]; [21],1.26
same,z-score,[12]; [22],-0.252 (inactive) and -0.378 (inactive) and 0.479
same,z-score,[12]; [23],0.554 and 0.269 and 2.37
same,remaining NAD,[13],10 nM (inactive)
same,luciferase signal,[14],40 AU (inactive)
same,inhibition,"[19]; BGB IC20 combo, at 0.005 µM",14.3% and 0.139%
same,inhibition,"[19]; BGB IC40 combo, at 0.005 µM",-30.6% and -19%
same,inhibition,"[19]; BGB IC40 combo, at 0.05 µM",-33.3% and -34.4%
same,inhibition,[19]; at 0.5 µM,-25.4% (inactive) and -25.1% (inactive)
same,inhibition,"[19]; cisplatin combo, at 0.05 µM",-37% and -39.3%
same,inhibition,"[19]; cisplatin combo, at 0.5 µM",-27.7% and -16.9%
same,inhibition,"[19]; cisplatin combo, at 5 µM",-26.2% and -27.5%
same,inhibition,"[19]; measured here: 5 uM single agent, at 5 µM",-25.9% and 2.01%
same,log fold change Tl+ flux,[15],0.00551 (inactive)
same,log fold change Tl+ flux,[16],-0.0568 (inactive)
same,log fold change Tl+ flux,[17],0.0127 (inactive)
same,log fold change Tl+ flux,[18],-0.0606 (inactive)
CC[C@H]1CN2CCc3cc(OC)c(OC)cc3[C@@H]2C[C@@H]1C[C@H]1NCCc2cc(OC)c(OC)cc21,nuclear beta-catenin stimulation,[1]; at 10 µM,12.4% (inactive)
same,nuclear beta-catenin stimulation,"[1]; stimulation, at 2 µM",9.1%
same,insulin secretion stimulation,[2],13.4% (inactive)
same,viability decrease,[3],82.1% (active)
same,tube area decrease,[4],110% (active)
same,GLP1 secretion stimulation,[5],2.4% (inactive)
same,inhibition of viability,[6],84.8% (active)
same,viability decrease (inhibition),[7],115% (active)
same,viability decrease (inhibition),[8],97% (active)
same,inhibition,[9],6.15% (inactive)
same,remaining NAD,[13],10 nM (inactive)
same,luciferase signal,[14],24 AU (inactive)
CCC1(c2ccccc2)C(=O)NCNC1=O,nuclear beta-catenin stimulation,[1]; at 10 µM,0.6% (inactive)
same,nuclear beta-catenin stimulation,"[1]; stimulation, at 2 µM",1.4%
same,insulin secretion stimulation,[2],-2.2% (inactive)
same,viability decrease,[3],-8.45% (inactive)
same,tube area decrease,[4],12.9% (inactive)
same,GLP1 secretion stimulation,[5],-2% (inactive)
same,inhibition of viability,[6],1% (inactive)
same,viability decrease (inhibition),[7],-8.1% (inactive)
same,viability decrease (inhibition),[8],-8.9% (inactive)
same,inhibition,[9],14.9% (inactive)
same,mean signal,[10],235 (inactive)
same,red/green cell ratio (normalised),[11],1.02 (inactive)
same,normalised cell number,[11]; [20],1.02
same,normalised cell number,[11]; [21],1.05
same,z-score,[12]; [22],-0.279 (inactive) and 0.626 (inactive)
same,z-score,[12]; [23],0.595 and -0.386
same,remaining NAD,[13],10 nM (inactive)
same,luciferase signal,[14],60 AU (inactive)
same,log fold change Tl+ flux,[15],-0.0227 (inactive)
same,log fold change Tl+ flux,[16],0.00204 (inactive)
same,log fold change Tl+ flux,[17],-0.0144 (inactive)
same,log fold change Tl+ flux,[18],0.00245 (inactive)
CC(C)NCC(O)c1ccc(O)c(O)c1 (stereo not drawn),nuclear beta-catenin stimulation,[1]; at 10 µM,-0.3% (inactive)
same,nuclear beta-catenin stimulation,"[1]; stimulation, at 2 µM",1.9%
same,insulin secretion stimulation,[2],1.4% (inactive)
same,viability decrease,[3],54.1% (active)
same,tube area decrease,[4],-8.1% (inactive)
same,GLP1 secretion stimulation,[5],6.8% (inactive)
same,inhibition of viability,[6],33.2% (inactive)
same,viability decrease (inhibition),[7],28.5% (inactive)
same,viability decrease (inhibition),[8],23.6% (inactive)
same,inhibition,[9],-1.67% (inactive)
same,mean signal,[10],227 (inactive)
same,red/green cell ratio (normalised),[11],1.26 (inactive)
same,normalised cell number,[11]; [20],1.07
same,normalised cell number,[11]; [21],1.35
same,z-score,[12]; [22],-0.378 (inactive) and -0.294 (inactive)
same,z-score,[12]; [23],0.858 and -1.25
same,remaining NAD,[13],10 nM (inactive)
same,luciferase signal,[14],60 AU (inactive)
same,log fold change Tl+ flux,[15],0.0351 (inactive)
same,log fold change Tl+ flux,[16],0.0171 (inactive)
same,log fold change Tl+ flux,[17],0.061 (inactive)
same,log fold change Tl+ flux,[18],0.0647 (inactive)
CSCC[C@H](N)C(=O)O,nuclear beta-catenin stimulation,[1]; at 10 µM,1.9% (inactive)
same,nuclear beta-catenin stimulation,"[1]; stimulation, at 2 µM",1.3%
same,insulin secretion stimulation,[2],0.5% (inactive)
same,viability decrease,[3],-8.1% (inactive)
same,tube area decrease,[4],2.3% (inactive)
same,GLP1 secretion stimulation,[5],-2.6% (inactive)
same,inhibition of viability,[6],0.5% (inactive)
same,viability decrease (inhibition),[7],0.4% (inactive)
same,viability decrease (inhibition),[8],-6% (inactive)
CC(C)=CCOc1ccc(/C=C/C(=O)c2ccc(OCC=C(C)C)cc2OCC(=O)O)cc1,nuclear beta-catenin stimulation,[1]; at 10 µM,10.1% (inactive)
same,nuclear beta-catenin stimulation,"[1]; stimulation, at 2 µM",-0.2%
same,insulin secretion stimulation,[2],0.6% (inactive)
same,viability decrease,[3],99.2% (active)
same,tube area decrease,[4],108% (active)
same,GLP1 secretion stimulation,[5],-0.1% (inactive)
same,inhibition of viability,[6],99.6% (active)
same,viability decrease (inhibition),[7],102% (active)
same,viability decrease (inhibition),[8],102% (active)
CCC(C)(C)C(=O)O[C@H]1C[C@@H](C)C=C2C=C[C@H](C)[C@H](CC[C@@H]3C[C@@H](O)CC(=O)O3)[C@H]21,nuclear beta-catenin stimulation,[1]; at 10 µM,15.9% (inactive)
same,nuclear beta-catenin stimulation,"[1]; stimulation, at 2 µM",7.6%
same,insulin secretion stimulation,[2],13.1% (inactive)
same,viability decrease,[3],95.1% (active)
same,tube area decrease,[4],91% (active)
same,GLP1 secretion stimulation,[5],28% (active)
same,inhibition of viability,[6],86% (active)
same,viability decrease (inhibition),[7],119% (active)
same,viability decrease (inhibition),[8],77.8% (active)
same,inhibition,[9],2.59% (inactive)
same,mean signal,[10],230 (inactive)
same,red/green cell ratio (normalised),[11],0.86 (inactive)
same,normalised cell number,[11]; [20],0.75
same,normalised cell number,[11]; [21],0.65
same,z-score,[12]; [22],-2.63 (inactive) and -1.16 (inactive)
same,z-score,[12]; [23],-0.283 and -0.755
same,remaining NAD,[13],10 nM (inactive)
same,luciferase signal,[14],220 AU (inactive)
same,log fold change Tl+ flux,[15],0.085 (inactive)
same,log fold change Tl+ flux,[16],0.0381 (inactive)
same,log fold change Tl+ flux,[17],0.0908 (active)
same,log fold change Tl+ flux,[18],-0.0747 (inactive)
